RORgamma inh: qHTS for inhibitors of ROR gamma transcriptional activity; Potency, µM (top dose mostly 53.6 µM), for the others: top-dose activity change, negative = inhibition, hits mostly inhibitors; Drosophila S2 Gal4-RORgamma UAS-luciferase reporter, 20 h; 310,000 compounds, 5.4% hits; Nuclear receptor ROR-gamma (Mus musculus), P51450; AID 2551, 2010; also: nearly all actives have a fitted effect of over 60% in size
Target sequence (P51450 whole entry, looked up, the tested form may be a part): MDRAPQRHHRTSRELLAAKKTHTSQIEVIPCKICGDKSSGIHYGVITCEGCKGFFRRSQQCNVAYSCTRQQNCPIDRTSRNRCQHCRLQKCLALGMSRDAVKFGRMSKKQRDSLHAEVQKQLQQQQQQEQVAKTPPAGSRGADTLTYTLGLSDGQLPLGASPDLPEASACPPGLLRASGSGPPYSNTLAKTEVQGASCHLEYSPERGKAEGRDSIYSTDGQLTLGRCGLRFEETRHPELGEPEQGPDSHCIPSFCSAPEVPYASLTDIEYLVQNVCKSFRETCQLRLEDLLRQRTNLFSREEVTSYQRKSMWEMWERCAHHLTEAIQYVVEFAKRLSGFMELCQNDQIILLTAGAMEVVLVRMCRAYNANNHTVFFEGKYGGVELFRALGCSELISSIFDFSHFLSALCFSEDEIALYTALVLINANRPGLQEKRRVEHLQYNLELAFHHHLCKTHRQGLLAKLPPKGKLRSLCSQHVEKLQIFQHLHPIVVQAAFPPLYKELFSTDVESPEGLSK
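In this cell-based reporter format, copper sulfate (700 uM final) drives Gal4–ROR gamma fusion expression from a metallothionein promoter in Drosophila Schneider cells; compounds preincubated 1 hr, reporter read after 20 hr at ambient temperature.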
KinaseGlo FLuc: Counterscreen for Luciferase (Kinase-Glo TM) Inhibition; Kinase-Glo luciferase, ATP luminescence, 8 min; Potency, µM (top dose mostly 38.3 µM), for inactives: at the highest dose activity change, negative = inhibition, hits mostly inhibitors; 200,000 compounds, 0.28% hits; AID 1379, 2008; also: nearly all actives have a fitted effect of over 60% in size
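Light output from Kinase-Glo luciferase with luciferin and 10 uM ATP in 50 mM imidazole pH 7.2, KCl, MgCl2, Tween 20, BSA; compound pin-delivered, 8-min ambient incubation, then luminescence read.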
Gal4-VP16 FLuc: VP16 counterscreen qHTS for inhibitors of ROR gamma transcriptional activity; 310,000 compounds, 3.5% hits; AID 2546, 2010; Potency, µM (highest dose often 53.6 µM), without a hit: at the top dose activity, negative = inhibition, most hits filed as inhibitors; Drosophila S2 Gal4-VP16 UAS-luciferase, luminescence, 20 h;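 also: Gal4-VP16 expression switched on by copper sulfate through the metallothionein promoter; nearly all actives have a fitted effect of over 50% in size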
Starred values were filed as active, the others as inactive; ? = inconclusive; nt = no result given; [ ] = dose if it differs, or a comment. Most compounds without a hit are left out; they make up all but 6.2% or so of the library. Calls follow the shape of the dose curve; as a rule, active = well fitted curve in the direction sought with a large enough effect; inconclusive = small, poorly fitted or top-dose-only effect, or another doubt; inactive = no such curve, though single readings can be large; an effect the other way counts as inactive or inconclusive. % is scaled to controls: 0 for no effect and ±100 for the full control effect; potency is read from the fitted curve at half-maximal effect.

SMILES | RORgamma inh | KinaseGlo FLuc | Gal4-VP16 FLuc
Cc1cc(C)n(CC(O)COc2ccc(F)cc2)n1 (configuration not stated) | 8% | nt | -3%
O=C(N/N=C/c1ccc[nH]1)c1cc(-c2cccs2)nc2ccccc12 | 2.8µM* | 1% | 6.3µM*
COc1cccc(Cn2c(=O)c(-c3ccc(F)cc3)nc3cnc(N(C)C)nc32)c1 | -11% | nt | -7%
Cc1nc2cc(NC(=O)C3COc4ccccc4O3)ccc2s1 (configuration not stated) | 25% | -8% | 12%
Cc1ccc(C(C[N+](=O)[O-])c2c(N)n(C)c(=O)n(C)c2=O)cc1 (configuration not stated) | 13µM* | nt | ?
Cc1ccc2cccc(OC(=O)/C=C\c3ccccc3)c2n1 | -2% | -1% | -1%
CCNc1ncc2nc(-c3ccc(F)cc3)c(=O)n(-c3ccc(OC)cc3)c2n1 | -22% | nt | -11%
CCc1nnc(NC(=O)C(NC(=O)c2ccccc2Cl)C(C)C)s1 (configuration not stated) | -7% | 8% | 2%
CCN(C(=S)Nc1cccnc1)c1cccc2ccccc12 | -29% | 2% | 6%
O=C(NCCO)C(=O)Nc1cc2c3c(c1)CC(=O)N3CCC2 | 7% | nt | 2%
C/C=C1/NN(CCCN2CCN(c3cccc(Cl)c3)CC2)C(=O)N1CCOc1ccccc1 | 21% | 3%[39.9 µM] | -4%
C=CCNC(=O)N1CCCC(N2CCN(c3ccccc3OC)CC2)C1 (configuration not stated) | 2% | nt | -1%
CN(C)c1cccc(C(=O)OCc2cc(=O)oc3cc(O)ccc23)c1 | 8.9µM* | -4% | ?
O=C(OCc1nc2ccccc2c(=O)[nH]1)c1cccs1 | 34% | 1% | 9%
COCCC(=O)N1CCC(Oc2ccc(C(=O)NCc3nccn3C)cc2)CC1 | -26% | nt | 15%
O=C(CCN1C(=O)C2C3C=CC(C3)C2C1=O)N1CCN(c2ccccn2)CC1 (configuration not stated) | -18% | 1% | -5%
Cc1ccc(OCC(=O)NCCNC(=O)c2ccncc2)cc1 | -10% | nt | -2%
Cc1ccc(N2C(=O)[C@@H]3[C@H](C2=O)C2CCCN2[C@@H]3C(=O)c2ccccc2)cc1 (some centres not stated) | 6.3µM* | -4% | ?
CCOc1ccccc1NC(=O)c1ccc(C(=O)Nc2ccccc2OCC)nc1 | -12% | nt | ?
Cc1ccc(-c2csc(N3CCN(c4cc5c(cc4Cl)nc(C(C)N)n5CCCO)CC3)n2)cc1 (configuration not stated) | 0% | nt | 11%
CC(C)(C)OC(=O)CNC(=O)c1[nH]cnc1C(=O)N[C@@H](Cc1ccccc1)C(=O)OC(C)(C)C | ? | nt | 13µM*
CCc1cc(CC)c(/C=N/NC(N)=O)c(CC)c1 | 11% | 1% | -13%
CC1=CC(C)(C)N2C(=O)C3(C(C#N)=C(N)OC4=C3C(=O)CCC4)c3c(C)c(C)cc1c32 (configuration not stated) | 26% | 0% | -8%
CCOC(=O)N1CCN(C(=O)c2c(-c3ccccc3Cl)noc2C)CC1 | 17% | nt | 1%
C=CCNC(=S)NNC(=O)c1csc(C)c1C | ? | -2% | 7.9µM*
SMILES | RORgamma inh | KinaseGlo FLuc | Gal4-VP16 FLuc
O=C(CCc1ccccc1)NC(NC(=S)Nc1ccc(Br)cc1)C(Cl)(Cl)Cl (configuration not stated) | ? | -3% | 4.5µM*
Cc1ccc(C)c(-c2ccc(C(=O)O)o2)c1 | 13µM* | 4%[39.9 µM] | -2%[96.6 µM]
O=C1CN(C(=O)Cn2ncc(Cl)c(Cl)c2=O)c2ccccc2N1 | 11µM* | -2% | ?
COc1ccc(C(=S)N2CCOCC2)cc1OC(=O)c1cc(OC)c(OC)c(OC)c1 | 29% | nt | -6%
O=C(Nc1nccs1)c1cc(-c2ccncc2)nc2ccccc12 | -31% | -2% | -14%
COC(=O)C1=C(NC(=O)c2ccc(C)cc2)CCS1 | -7% | -1% | -3%
CNC(=S)NNC(=O)c1cccc(C(F)(F)F)c1 | 11µM* | 0% | -6%[0.365 µM]
CN(C)c1ccc(C(=N)c2ccc(N(C)C)cc2)cc1 | -16% | nt | 23%
O=C(N/N=C(\CC(=O)c1cccs1)C(F)(F)F)c1ccncc1 | -19% | nt | -29%
COc1cccc(C(=O)Nc2nc(-c3ccccc3)c(-c3ccccc3)o2)c1 | 2.5µM* | 2% | 3.2µM*
CC(=O)SC1CC(=O)N(c2c(C)cccc2C)C1=O (configuration not stated) | 10µM* | nt | ?
COc1cccc(O)c1O | ? | -4% | ?
O=C(Cc1c(F)cccc1Cl)Nc1ccccc1N1CCCCC1 | 13% | -3% | 4%
CCn1c(=O)c(C(=O)Nc2nc3ccccc3[nH]2)c(O)c2ccccc21 | 11µM* | -1% | 8.9µM*
CC(C)Oc1ccc(CNC(=S)N/N=C/c2cccnc2)cc1 | 4µM* | -1% | 13µM*
N/C(=N\OC(=O)CC1CCCCC1)c1ccccn1 | -18% | -12% | 20%
O=C(Cc1ccc(NC2=NC3CS(=O)(=O)CC3S2)cc1)NCc1ccc(Cl)cc1 (configuration not stated) | -5% | nt | 8%
CCCCN1CNC(=S)N(CCc2ccc(OCC)c(OCC)c2)C1 | 3.2µM* | nt | 14µM*
Cc1ccccc1/C=N/N1C(=O)CSC1=S | -24% | nt | -5%
Cc1cccc(Nc2cc(Cl)nc(SCC(=O)O)n2)c1C | -3% | -3%[7.66 µM] | 1%
O=c1c2c(nc3c(-c4ccccc4)c[nH]n13)CCC2 | 6.3µM* | -4% | ?
Cc1cc(N(CCO)CCO)nc(-n2nc(C)cc2C)n1 | -30% | 3% | 10%
Cc1ccc(-n2cnc3sc(C)c(C)c3c2=O)cc1 | 28% | 2% | -4%
COc1cccc(OC)c1C1=NC(C)(C)CO1 | -24% | nt | 0%
COc1ccc(-n2c(Cc3ccccc3)nnc2SCc2ccc([N+](=O)[O-])cc2)cc1 | 43% | -3% | -8%
SMILES | RORgamma inh | KinaseGlo FLuc | Gal4-VP16 FLuc
Cc1ccc(S(=O)(=O)N2CCOCC2)cc1C(=O)N1c2ccccc2Sc2ccccc21 | -30% | 1% | -29%
COCC(=O)OC/C(O)=C(\C#N)c1nc2ccccc2[nH]1 | ? | nt | 2.8µM*
COc1ccc(C(=O)c2ccc(OC)c(N)c2)cc1N | 1.4µM* | -6% | -9%
Cc1cccc(-n2c(CNC(=O)c3ccc(S(=O)(=O)N4CCCCC4)cc3)n[nH]c2=S)c1 | 8% | nt | 1%
O=C(Cn1cc(F)c(=O)[nH]c1=O)NCCO | 14% | 5% | 2%
Cc1ccsc1C(=O)NNC(=S)NC1CCCCC1 | -39% | nt | 11µM*
CC(CNC(=O)C(C)(C)C)NC(=O)C(C)(C)C (configuration not stated) | 42% | 2% | 17%
COc1nc(Nc2nc3ccccc3c(=O)[nH]2)nc2ccc(C)cc12 | ? | nt | 5µM*
Cc1cccc(C(=O)Nc2cccc3cccnc23)c1 | 31% | nt | 5%
COC(=O)C1=C(C)N(Cc2ccccc2)C(=S)N[C@H]1c1cccc(F)c1 | 4.5µM* | nt | 13µM*
COc1cc(C(=O)OCCCOC(=O)c2cc(OC)c(OC)c(OC)c2)cc(OC)c1OC | -13% | nt | 1%

Screening results: PubChem BioAssay, National Center for Advancing Translational Sciences (NCATS)
